# Sampled rows, rich in hits. Any-hit rate of the full collection: about 3.1%.
# Mcl-1 Bim block – human Bim-Mcl-1 interaction inhibition; hit rate 0.1% among 190,000; Q07820; Bead-based flow cytometry, Bim peptide-Mcl-1 binding; inhibition, % at 10 µM; in the data active = inhibition above about 40%;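 also: 0% = no compound tracer wells and 100% = peptide blocker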
# Target sequence (Q07820 whole entry, looked up): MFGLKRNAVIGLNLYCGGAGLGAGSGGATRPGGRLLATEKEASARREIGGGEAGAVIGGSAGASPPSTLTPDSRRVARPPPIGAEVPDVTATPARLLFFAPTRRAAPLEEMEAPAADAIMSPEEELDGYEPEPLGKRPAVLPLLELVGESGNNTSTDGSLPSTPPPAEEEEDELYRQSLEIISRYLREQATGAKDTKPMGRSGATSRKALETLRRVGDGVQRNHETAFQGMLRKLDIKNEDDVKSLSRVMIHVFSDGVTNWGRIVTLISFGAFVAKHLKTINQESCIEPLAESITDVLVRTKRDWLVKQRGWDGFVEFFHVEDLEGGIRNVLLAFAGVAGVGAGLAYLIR
# 14-3-3 Bad inh – disrupts binding of bovine 14-3-3 zeta to phospho-Bad peptide; P63103; TR-FRET 14-3-3zeta/Dy647-pBad peptide displacement, 1 h; inhibition, % at 21.7 µM; hit rate 0.71% among 220,000; AID 781;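 active = inhibition above about 70%, limit read from the data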;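 also: 0% = full 14-3-3 plus peptide FRET controls and 100% = background without 14-3-3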
# Mcl1 Bid PPI – disrupts binding of human Mcl-1 to Bid peptide; Q07820; hit rate 0.97% among 220,000; TR-FRET Mcl-1/Bid-Dy647 peptide binding, 1536-well; inhibition, % at 21.7 µM; AID 1021;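 active = compounds that cut the binding signal by more than half at the single screening dose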;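 also: His-tagged Mcl-1 with europium anti-His antibody binding Bid BH3 peptide; 0% = Mcl-1 plus peptide wells and 100% = peptide-only wells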
# NCF1 inh – inhibitors of human p47phox binding. P14598. p47phox/p22phox peptide binding, fluorescence polarization, 2 h. inhibition, % at 24.7 µM. hit rate 0.53% among 220,000. AID 1274;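 active = inhibition above about 30%, limit read from the data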;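 also: 0% = p47phox with labelled peptide and 100% = labelled peptide alone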
# Mcl1 Noxa PPI – Mcl-1/Noxa interaction inhibition; AID 1022; hit rate 1.5% among 220,000; TR-FRET Mcl-1/Noxa peptide binding, 2 h; inhibition, % at 21.7 µM;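 active = compounds that cut the protein-peptide binding signal by more than 50% relative to plate controls in a single-dose test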;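 also: His-tagged Mcl-1 with rhodamine Noxa BH3 peptide and terbium anti-His antibody; 0% = Mcl-1 plus Noxa peptide wells and 100% = peptide-only wells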
# * = called active by the depositor; i = inactive; · = no result given.
SMILES,Mcl-1 Bim block,14-3-3 Bad inh,Mcl1 Bid PPI,NCF1 inh,Mcl1 Noxa PPI
O=C(CCCl)N1CCCC2(CCCCC2)C1,·,5.8,-7.3,-8.8,1.1
CC(C)CNC(=O)c1ccccc1SCC(=O)NC12CC3CC(CC(C3)C1)C2,-3.0,13.6,-12.2,-22.8,7.6
CNC(=S)Nc1sc2c(c1C(=O)OC)CCC2,-2.0,-4.0,-113.5,3.6,75.0*
O=C(CN1CCN(S(=O)(=O)c2ccc(Br)cc2)CC1)N/N=C/c1ccco1,-2.0,-3.7,-8.3,3.8,8.2
COc1ccccc1CN(C(=O)CCl)C(C(=O)NC1CCCCC1)c1ccncc1 (stereo not drawn),2.0,52.1,19.5,43.1*,35.2
CC(=O)Nc1ccc(-c2csc(N/N=C\c3ccncc3)n2)cc1,·,5.5,-32.4,-15.0,51.4*
Cc1cc(NC(=O)c2ccc(Cl)c(S(=O)(=O)N3CCOCC3)c2)no1,-5.0,-3.6,-12.3,2.7,9.2
COC(=O)c1ccc2c(c1)NC(=O)C1CCCN21 (stereo not drawn),-5.0,-0.3,-1.8,-19.0,64.3*
c1ccc2c(c1)oc1c(N3CCOCC3)ncnc12,-1.0,80.9*,28.2,-6.6,31.3
Cc1ccc(C(=O)N2CC(=O)Nc3ccc(F)cc3C2c2ccc(F)cc2)cc1[N+](=O)[O-] (stereo not drawn),-4.0,11.3,52.7*,8.2,9.0
CC(NS(C)(=O)=O)C(c1cccs1)N1CCN(C)CC1 (stereo not drawn),1.0,1.8,-13.3,-9.5,20.7
CN(/C=C1/C(=O)CNC1=O)CCO,0.0,-19.8,3.1,3.6,13.3
C/C(=N\NC(=O)c1c(Cl)c(C)nn1C)c1cccc(NC(=O)COc2ccccc2)c1,4.0,19.6,59.8*,15.2,-65.2
CSc1cnn(Cc2ccccc2)c(=O)c1SCc1ccccc1,-7.0,-4.3,-12.5,1.2,99.1*
Cc1cc(C(=O)OCC(=O)c2ccc3c(c2)NC(=O)CO3)c2ccccc2n1,0.0,21.6,63.2*,-23.4,36.5
Cc1c(C#N)c(NC(=O)CCl)n(Cc2cccs2)c1C,-1.0,-2.1,-16.0,-16.7,16.2
CCOc1ccc(/C=N/OCC(=O)NCc2ccco2)cc1,-1.0,-2.6,-1.5,-1.9,4.7
CCNc1ccc(P(=O)(c2ccccc2)c2ccccc2)cc1,0.0,-4.6,-17.1,5.0,12.7
O=c1cc(CO)oc(C(Nc2ccccn2)c2ccc(F)cc2)c1O (stereo not drawn),0.0,11.7,52.4*,-0.6,62.1*
c1ccc(Nc2cccc3c(Nc4ccccc4)cccc23)cc1,·,5.7,5.5,-1.9,50.5*
O=C(O)c1cccc(-n2cccc2/C=C/[N+](=O)[O-])c1,·,10.7,-39.5,-9.5,28.9
COc1ccc(N=c2oc3ccc(OC)cc3cc2-c2nc3ccccc3[nH]2)cc1,-2.0,65.5,50.2,13.6,11.8
CSc1ccccc1NC(=O)c1cc(-c2cccnc2)nc2ccc(Br)cc12,0.0,88.6*,63.6*,30.8*,49.0
CCCNS(=O)(=O)c1ccc2c(c1)n(C)c(=O)n2C,3.0,83.8*,-53.1,-3.1,1.0
CCOc1ccccc1NC(=S)NCc1ccco1,-2.0,-12.2,-69.5,-1.1,-2.9
SMILES,Mcl-1 Bim block,14-3-3 Bad inh,Mcl1 Bid PPI,NCF1 inh,Mcl1 Noxa PPI
CSc1ccccc1NC(=O)CN1CCCCC1,0.0,-9.9,-18.2,-2.7,-2.1
CC(C)N1CCN(C2CSCCSC2)CC1CCO (stereo not drawn),·,-3.9,-62.7,-6.8,0.7
Cn1c(=O)c2c(ncn2CC(=O)OCC(=O)NC(c2ccccc2)c2ccccc2)n(C)c1=O,0.0,-4.1,-4.9,-5.3,-6.6
O=C(CN1CCCCC1)Nc1ccccc1-c1ccccc1,-4.0,-3.8,-14.9,-7.5,10.9
O=C(O)C[C@@H]1C(=O)O[C@@H]2C(COC(=O)c3cc(O)c(O)c(O)c3)O[C@@H](OC(=O)c3cc(O)c(O)c(O)c3)[C@@H](OC(=O)c3cc(O)c(O)c4c3[C@H]1[C@H](O)C(=O)O4)[C@H]2OC(=O)c1cc(O)c(O)c(O)c1 (stereo partly drawn),·,80.7*,76.0*,-70.2,99.5*
CCOC(=O)C1=C(C)NC(=O)C(C(N)=O)C12CCCC2 (stereo not drawn),-3.0,-2.5,-17.0,-7.4,10.7
CCC(C)N1CC(C(=O)O)CC1=O (stereo not drawn),-1.0,·,-16.1,47.2*,10.2
